From PubChem BioAssay (EPA / NIEHS)
Records with an inconclusive call do not appear. Calls of active or inactive are those of the source. How the source made its calls, unless noted: active means hit-call score of the fitted dose curve at least 0.9, where 1 is the maximum; inactive means score below 0.9.

Legend:
[1] = ACEA_ER_80hr: ACEA Biosciences xCELLigence Real-Time Cell Analysis on Estrogen Receptor Agonism for Proliferation (AID 2282667; active means hit-call score of the fitted dose curve at least 0.9, where 1 is the maximum); settings: T47D proliferation, impedance (xCELLigence), 80 h
Method in brief: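 Real-time impedance growth kinetics of human T-47D breast cells read 80 h after dosing, gain-of-signal fitted relative to DMSO. Compounds: 1:4 serial series, top final concentration 100 uM, n = 2.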

[2] = APR_HepG2_CellCycleArrest_24hr: Apredica 24-hour HepG2 Assay for Cell Cycle Arrest (AID 2282905); settings: imaging, actives raise or lower the signal;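 further: cell cycle arrest scored as ratio of 2N to 4N nuclear DNA content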
Method in brief: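 Cell cycle arrest is scored from nuclear DNA content measured by high-content imaging of Hoechst 33342-stained HepG2 cells following 24-hour treatment at ten concentrations up to 200 uM, with DMSO as baseline.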

[3] = APR_HepG2_NuclearSize_24hr: Apredica 24-hour HepG2 Assay for Nuclear Size (AID 2282907); settings: high-content imaging, actives raise or lower the signal
Method in brief: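 Compounds in DMSO (final 0.5%) were added to human HepG2 hepatoma cells at ten concentrations up to 200 uM for 24 hr. Fixed nuclei were stained with Hoechst 33342, and nuclear diameter was quantified from automated images.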

[4] = APR_HepG2_CellLoss_24hr: Apredica 24-hour HepG2 Assay for Cell Loss (AID 2282908); settings: high-content imaging;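 on AC50: fit in both directions so a hit may be cell loss or gain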
Method in brief: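 Cell number is quantified by fluorescence imaging of Hoechst 33342-stained nuclei following dosing at 0.39–200 uM in 0.5% DMSO. Curves are fitted in both directions from the DMSO baseline.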

[5] = APR_HepG2_MicrotubuleCSK_24hr: Apredica 24-hour HepG2 Assay for Microtubule CSK Stabilty (AID 2282909); settings: HepG2 microtubule cytoskeleton imaging, actives raise or lower the signal
Method in brief: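 Steps: dose HepG2 for 24 h (0.39–200 uM, 0.5% DMSO); fix 30 min in 3.7% formaldehyde at room temperature; permeabilize; stain alpha-tubulin 60 min; image microtubule cytoskeleton at 20x. Signal change fitted in both directions relative to DMSO.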

[6] = APR_HepG2_MitoticArrest_24hr: Apredica 24-hour HepG2 Assay for Mitotic Arrest (AID 2282910); settings: high-content imaging, actives raise or lower the signal
Method in brief: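 HepG2 cells, 24 h exposure at 0.39-200 uM (10 concentrations, duplicate, 0.5% DMSO). Fixed, stained for phospho-histone H3 with Hoechst; imaged by high-content microscopy, bidirectional fit versus DMSO.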

[7] = APR_HepG2_MitoMembPot_24hr: Apredica 24-hour HepG2 Assay for Mitochondrial Membrane Potential (AID 2282911); settings: imaging, actives raise or lower the signal
Method in brief: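 Mitochondrial membrane potential imaged via MitoTracker Red CMXRos (250 nM, 30 min pre-fixation) in fixed HepG2 cells with Hoechst nuclear identification. Ten concentrations 0.39–200 uM, 24 h treatment, 0.5% DMSO; CCCP as positive control.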

[8] = APR_HepG2_MitoMass_24hr: Apredica 24-hour HepG2 Assay for Mitochondrial Mass (AID 2282912); settings: high-content imaging, actives raise or lower the signal
Method in brief: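 The liver line HepG2 was dosed in duplicate across a 0.39–200 uM series, with final DMSO held at 0.5% v/v, and harvested at 24 hr. High-content imaging measured mitochondrial dye staining.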

[9] = APR_HepG2_CellCycleArrest_72hr: Apredica 72-hour HepG2 Assay for Cell Cycle Arrest (AID 2282914); settings: high-content imaging, actives raise or lower the signal
Method in brief: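 Read-out: nuclear DNA content from Hoechst 33342 high-content imaging (20x, six fields/well) after 3.7% formaldehyde fixation, fitted bidirectionally against DMSO. Treatment was 72 h in HepG2, ten concentrations 0.39–200 uM, duplicate, 0.5% DMSO.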

[10] = APR_HepG2_CellLoss_72hr: Apredica 72-hour HepG2 Assay for Cell Loss (AID 2282915); settings: high-content imaging
Method in brief: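 HepG2 cells exposed 72 h to compound at 0.39–200 uM (10 concentrations, duplicate) in 0.5% DMSO. Fixed with 3.7% formaldehyde and Hoechst 33342-stained. Imaged at 20x; nuclear count gives cell number, fitted bidirectionally versus DMSO.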

[11] = APR_HepG2_P-H2AX_72hr: Apredica 72-hour HepG2 Assay for H2AX Phosphorylation (AID 2282916); settings: imaging, actives raise or lower the signal;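 further: phospho-histone H2A.x immunostain intensity per cell marking DNA damage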
Method in brief: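 Following 72 hr treatment with 0.39–200 uM compound, HepG2 cells were formaldehyde-fixed, permeabilized and stained for phospho-H2A.x; signal was measured by high-content imaging and fitted bidirectionally against DMSO controls.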

[12] = APR_HepG2_MitoticArrest_72hr: Apredica 72-hour HepG2 Assay for Mitotic Arrest (AID 2282918); settings: high-content imaging, actives raise or lower the signal
Method in brief: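 High-content imaging of fixed human HepG2 cells after 72 h compound exposure (0.39–200 uM, duplicates, 0.5% DMSO); mitotic arrest scored from phospho-histone H3 and nuclear Hoechst staining relative to DMSO.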

[13] = APR_HepG2_P-H2AX_24hr: Apredica 24-hour HepG2 Assay for H2AX Phosphorylation (AID 2282920); settings: high-content imaging, actives raise or lower the signal
Method in brief: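 High-content imaging of phospho-histone H2A.x immunofluorescence, nuclei counterstained with Hoechst 33342, in fixed HepG2 cells. Compounds ran 0.39–200 uM in duplicate for 24 h, final DMSO 0.5%. Signal change fitted both directions against DMSO.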

[14] = APR_HepG2_StressKinase_72hr: Apredica 72-hour HepG2 Assay for Stress Kinase (AID 2282921); settings: HepG2 stress kinase (phospho-c-Jun) imaging, actives raise or lower the signal
Method in brief: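 Fluorescence intensity of Cy3-tagged anti-phospho-c-Jun antibody, quantified per cell from Hoechst-defined nuclei across six images per well, served as the read-out following 72 h exposure (0.39–200 uM, 0.5% v/v DMSO).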

[15] = APR_HepG2_StressKinase_24hr: Apredica 24-hour HepG2 Assay for Stress Kinase (AID 2282922); settings: HepG2 stress kinase (phospho-c-Jun) imaging, actives raise or lower the signal
Method in brief: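 HepG2 cells exposed 24 h to 0.39–200 uM compound in duplicate (0.5% v/v DMSO final). Cells fixed in 3.7% formaldehyde, permeabilized and immunostained for phospho-c-Jun; read by high-content fluorescence imaging, fitted bidirectionally against DMSO.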

[16] = APR_HepG2_MitoMass_72hr: Apredica 72-hour HepG2 Assay for Mitochondrial Mass (AID 2282924); settings: high-content imaging, actives raise or lower the signal;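 further: MitoTracker Red CMXRos stain intensity per cell imaged as mitochondrial mass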
Method in brief: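 HepG2 cells dosed 72 hr at 0.39–200 uM (0.5% DMSO), in duplicate. MitoTracker Red CMXRos 250 nM loaded 30 min before formaldehyde fixation; high-content fluorescence imaging, bidirectional fit versus DMSO.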

[17] = APR_HepG2_p53Act_24hr: Apredica 24-hour HepG2 Assay for p53 Activation (AID 2282913); settings: high-content imaging, actives raise or lower the signal;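 further: p53 protein immunofluorescence averaged per cell in HepG2 with Hoechst nuclei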
Method in brief: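 Fluorescence imaging of formaldehyde-fixed HepG2 cells labelled for p53 and with Hoechst, 24 h after dosing (0.39–200 uM, duplicate wells, 0.5% v/v DMSO). Signal fitted in both directions relative to DMSO.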

[18] = APR_HepG2_p53Act_72hr: Apredica 72-hour HepG2 Assay for p53 Activation (AID 2282923); settings: high-content imaging, actives raise or lower the signal;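 further: average cellular p53 protein immunofluorescence intensity in HepG2 cells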
Method in brief: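 HepG2 monolayers receive test compounds in duplicate at ten concentrations (0.39 through 200 uM) for 72 hr. They are then formaldehyde-fixed, antibody-labelled for p53, Hoechst-stained and imaged, with activity fitted bidirectionally versus DMSO.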

[19] = APR_HepG2_MitoMembPot_72hr: Apredica 72-hour HepG2 Assay for Mitochondrial Membrane Potential (AID 2282917); settings: imaging, actives raise or lower the signal
Method in brief: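 HepG2 cells dosed 72 hr with compound at 0.39–200 uM in duplicate, 0.5% v/v DMSO final. Mitochondria stained with 250 nM MitoTracker Red CMXRos for 30 min before formaldehyde fixation, imaged by high-content fluorescence; bidirectional fit versus DMSO.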

[20] = APR_HepG2_MicrotubuleCSK_72hr: Apredica 72-hour HepG2 Assay for Microtubule CSK Stabilty (AID 2282919); settings: HepG2 microtubule cytoskeleton, high-content imaging, actives raise or lower the signal
Method in brief: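 HepG2 cells were exposed 72 hr to compound at 0.39–200 uM in duplicate (0.5% DMSO final), then fixed and permeabilized. Alpha-tubulin immunofluorescence was imaged by high-content microscopy, with bidirectional fitting against DMSO and taxol as positive control.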

Measured: AC50

CC(C)CC(C)O (stereo not given)
inactive: [1] | [2] | [3] | [4] | [5] | [6] | [7] | [8] | [9] | [10] | [11] | [12] | [13] | [14] | [15] | [16]

CCc1cccc(CC)c1N
inactive: [1] | [2] | [3] | [4] | [6] | [7] | [8] | [17] | [9] | [10] | [11] | [12] | [13] | [14] | [15] | [18] | [16]

OC[C@H]1O[C@@H]2O[C@H]3[C@H](O)[C@@H](O)[C@@H](O[C@H]4[C@H](O)[C@@H](O)[C@@H](O[C@H]5[C@H](O)[C@@H](O)[C@@H](O[C@H]6[C@H](O)[C@@H](O)[C@@H](O[C@H]7[C@H](O)[C@@H](O)[C@@H](O[C@H]1[C@H](O)[C@H]2O)O[C@@H]7CO)O[C@@H]6CO)O[C@@H]5CO)O[C@@H]4CO)O[C@@H]3CO
inactive: [1] | [2] | [3] | [4] | [5] | [6] | [7] | [8] | [9] | [10] | [11] | [19] | [12] | [13] | [14] | [15] | [16]

CCCOc1ccc(S(=O)(=O)N2CCN(CC)CC2)cc1-c1nc2c(CC)n(Cc3ccccn3)nc2c(=O)[nH]1
active: [10] 88.5 µM | [11] 99.7 µM | [12] 90.2 µM
inactive: [1] | [2] | [3] | [4] | [5] | [6] | [7] | [8] | [9] | [19] | [20] | [13] | [14] | [15] | [16]

CCc1ccc(O)c(C(C)(C)C)c1
active: [2] 98.1 µM | [4] 83.8 µM | [6] 101 µM | [7] 86.2 µM | [8] 105 µM | [10] 80.7 µM | [11] 79.6 µM | [12] 81.3 µM | [14] 84.8 µM | [18] 71.6 µM
inactive: [1] | [3] | [17] | [9] | [20] | [13] | [15] | [16]

CCCCCCCCCCCCCCCCOS(=O)(=O)O
inactive: [1] | [2] | [3] | [4] | [6] | [7] | [8] | [17] | [9] | [10] | [11] | [19] | [12] | [20] | [13] | [14] | [15] | [18] | [16]
